JMJD2A Tudor inh – JMJD2A Tudor domain (human) inhibition; Potency, µM (highest dose often 114 µM), for the others: top-dose activity change, negative = inhibition, actives largely listed as inhibitors; AlphaScreen JMJD2A-Tudor / H3K4me3 peptide binding; 4.4% of 390,000 active; further: on the % scale 0 is the no-effect control and ±100 the full control effect; nearly all actives have a fitted effect of over 50% in size
GLS inh – glutaminase GLS (human) inhibition; O94925; GLS enzymatic activity, qHTS titration; Potency, µM (highest dose often 45.5 µM), for inactives: at the highest dose activity change, negative = inhibition, hits mostly inhibitors; 0.21% of 410,000 active; AID 624170; further: on the % scale 0 is the no-effect control and ±100 the full control effect
Target sequence (O94925 whole entry, looked up): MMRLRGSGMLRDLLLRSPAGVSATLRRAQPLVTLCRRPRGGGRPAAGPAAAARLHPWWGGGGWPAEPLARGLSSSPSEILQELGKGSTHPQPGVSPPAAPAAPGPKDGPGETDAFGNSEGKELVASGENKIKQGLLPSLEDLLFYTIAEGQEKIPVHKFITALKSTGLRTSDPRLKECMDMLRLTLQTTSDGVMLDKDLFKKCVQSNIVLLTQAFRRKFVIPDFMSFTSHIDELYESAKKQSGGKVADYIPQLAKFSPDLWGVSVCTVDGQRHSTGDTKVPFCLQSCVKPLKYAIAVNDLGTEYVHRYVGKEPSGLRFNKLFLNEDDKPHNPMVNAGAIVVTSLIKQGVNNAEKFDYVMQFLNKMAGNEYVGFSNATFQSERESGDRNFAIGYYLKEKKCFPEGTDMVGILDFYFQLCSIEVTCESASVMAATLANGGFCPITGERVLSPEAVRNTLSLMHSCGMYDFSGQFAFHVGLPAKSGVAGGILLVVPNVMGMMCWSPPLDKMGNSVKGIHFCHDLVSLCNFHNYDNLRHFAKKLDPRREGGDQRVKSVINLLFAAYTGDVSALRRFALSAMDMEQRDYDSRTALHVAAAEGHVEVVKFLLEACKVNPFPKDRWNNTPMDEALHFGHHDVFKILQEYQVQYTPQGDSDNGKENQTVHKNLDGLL
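Assay buffer: 45 mM KH2PO4 pH 8.2, 0.02% Tween-20. hKGA acts on L-glutamine (1 mM solution added); product glutamate is reported by an oxidase/peroxidase Amplex Red coupling, with fluorescence taken at baseline and 30 min.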
G9a inh – inhibitors of human histone lysine methyltransferase G9a; AID 504332; G9a H3K9 monomethylation, AlphaScreen, 2 h; 8.8% of 350,000 active; Potency, µM (series often up to 102 µM), for inactives: at the highest dose activity, negative = inhibition, actives largely listed as inhibitors; further: on the % scale 0 is the no-effect control and ±100 the full control effect; nearly all actives have a fitted effect of over 75% in size
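AlphaScreen detection with an anti-monomethyl H3K9 antibody quantified product after a 2 h room-temperature reaction containing 500 nM biotinylated H3K9 peptide, 20 µM SAM and 20 nM enzyme, which had been preincubated 15 min with compound.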
HP1b chromo inh – HP1-beta chromodomain-methylated histone interaction inhibition. AlphaScreen HP1-beta / biotin-H3K9me3 peptide binding. Potency, µM (doses to about 114 µM), for inactives: at the top dose activity change, negative = inhibition, usual class: inhibitors. 0.56% of 390,000 active. AID 540317; further: nearly all actives have a fitted effect of over 70% in size
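AlphaScreen: HP1-beta (50 nM) preformed 30 min with biotin-H3(1-18)K9me3 peptide (50 nM) in PBS pH 7.4, 0.01% Tween-20. Compound added for 30 min at RT, then streptavidin donor/nickel chelate acceptor beads (10 ug/mL) for 30 min.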
BAZ2B block – inhibitors of human BAZ2B bromodomain; AID 504333; Q9UIF8; AlphaScreen BAZ2B-H3K14Ac peptide displacement; Potency, µM (highest dose often 114 µM), inactives show top-dose activity change, negative = inhibition, most hits filed as inhibitors; 4.4% of 360,000 active; further: on the % scale 0 is the no-effect control and ±100 the full control effect; nearly all actives have a fitted effect of over 60% in size
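AlphaScreen luminescence quantifies BAZ2B engagement of H3K14Ac peptide; the protein and biotinylated peptide are both at 50 nM final, buffer PBS pH 7.4 with 0.01% Tween-20, all steps at room temperature.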
* hit, by the source's call; [ ] = another dose, or the depositor's remark. Hits are enriched below; roughly 10% of the tested compounds scored in any of these assays. The call rests on the fitted dose curve; in most records, active means well fitted curve in the direction sought with a large enough effect; inconclusive means small, poorly fitted or top-dose-only effect, or another doubt; inactive means no such curve, though single readings can be large; an effect the other way counts as inactive or inconclusive. Potency means the concentration at half of the fitted maximal effect.

Results for Cc1ccc(-n2c([C@@H]3C[C@H]3c3ccccc3)n[nH]c2=S)cc1 ?
JMJD2A Tudor inh: -22%; GLS inh: 0%; G9a inh: 0.5µM*; HP1b chromo inh: 27%; BAZ2B block: -33%

What do the screens show for `C/C(=N/NC(=O)c1ccccc1O)c1ccc(N2C(=O)C3CCCCC3C2=O)cc1` (stereo not given)?
JMJD2A Tudor inh: -3%; GLS inh: -6%; G9a inh: -1%[59 µM]; HP1b chromo inh: 31%; BAZ2B block: -7%

What do the screens show for `O=C(O)CNc1ccccc1C(=O)O`?
JMJD2A Tudor inh: 56µM*; GLS inh: 2%; HP1b chromo inh: -1%; BAZ2B block: inconclusive

Results for COCCCN1C(=O)/C(=C\c2ccc3c(c2)OCO3)C(C(=O)OC)=C1C ?
JMJD2A Tudor inh: -35%; GLS inh: 1%; G9a inh: -21%; HP1b chromo inh: 10%; BAZ2B block: -32%

What do the screens show for `CCCCN=C1NN=C(c2ccc(C)c(C)c2)CS1`?
JMJD2A Tudor inh: -21%[11.4 µM]; GLS inh: 0%; G9a inh: 32µM*; HP1b chromo inh: inconclusive; BAZ2B block: -36%

How did O=C(Nc1ccc(N2CCOCC2)cc1)c1ccc(Cl)nc1 do in these assays?
JMJD2A Tudor inh: inconclusive; GLS inh: 38%; G9a inh: 50µM*; HP1b chromo inh: -18%; BAZ2B block: inconclusive

How did Cc1ccccc1NC(=O)/C(=C/c1ccco1)c1ccccc1 do in these assays?
JMJD2A Tudor inh: -17%[57.1 µM]; GLS inh: -6%; G9a inh: 32µM*; HP1b chromo inh: 8%; BAZ2B block: inconclusive

Results for CC(C)C[C@@H](CNCC(=O)[C@H](CC(C)C)NC(=O)c1[nH]cnc1C(=O)N[C@H](CN)CC(C)C)NC(=O)c1nc[nH]c1C(=O)N[C@@H](Cc1ccccc1)C(=O)O ?
JMJD2A Tudor inh: inconclusive; GLS inh: -13%; HP1b chromo inh: 22%

How did CN1CCN(c2nc(Nc3ccccc3)nc(N)c2[N+](=O)[O-])CC1 do in these assays?
JMJD2A Tudor inh: -31%; GLS inh: -1%; G9a inh: -42%; HP1b chromo inh: 3%; BAZ2B block: -21%

Results for COc1cccc(/C=N/Nc2ncnc3c2[nH]c2ccc(C)cc23)c1OC ?
JMJD2A Tudor inh: -35%; GLS inh: -21%; G9a inh: 56µM*; HP1b chromo inh: 15%; BAZ2B block: inconclusive

What do the screens show for `Cc1cccc(-n2c(SCc3ccc([N+](=O)[O-])cc3)nnc2-c2c[nH]c3ccccc23)c1`?
JMJD2A Tudor inh: inconclusive; GLS inh: -6%; G9a inh: 45µM*; HP1b chromo inh: -20%; BAZ2B block: -27%

How did COc1cc2c[n+](C)c3c4ccccc4ccc3c2cc1OC do in these assays?
JMJD2A Tudor inh: -20%; GLS inh: 12%; HP1b chromo inh: 5%

How did C=CCn1c(C(CCCC)CC(C)O)n[nH]c1=S (stereo not given) do in these assays?
JMJD2A Tudor inh: inconclusive; GLS inh: 0%; G9a inh: inconclusive; HP1b chromo inh: 29%; BAZ2B block: 4%

What do the screens show for `COc1cc(C(C(=O)NC(C)(C)C)N(Cc2ccc3c(c2)OCO3)C(=O)c2cnccn2)cc(OC)c1OC` (stereo not given)?
JMJD2A Tudor inh: -1%; GLS inh: 1%; G9a inh: 13%[12.7 µM]; HP1b chromo inh: 43%; BAZ2B block: -20%

Results for Cc1csc(CNC(=O)CC2C(=O)NCCN2Cc2ccc(F)cc2Cl)n1 (stereo not given) ?
JMJD2A Tudor inh: -4%; GLS inh: -3%; G9a inh: 55%; HP1b chromo inh: 33%; BAZ2B block: 2%

Results for CC(CC(=O)Nc1nnc(CC(C)(C)C)s1)c1ccccc1 (stereo not given) ?
JMJD2A Tudor inh: -12%; GLS inh: 5%; G9a inh: 40µM*; HP1b chromo inh: -7%; BAZ2B block: 5%

Results for CC(=O)N1c2ccccc2NC2=C(C(=O)CCC2)C1c1ccc(F)cc1 (stereo not given) ?
JMJD2A Tudor inh: -8%; GLS inh: 2%; G9a inh: -10%[59 µM]; HP1b chromo inh: 35%; BAZ2B block: -3%

How did Cc1cccc(C)c1OCCCn1ccnc1 do in these assays?
JMJD2A Tudor inh: 25µM*; GLS inh: 5%; HP1b chromo inh: inconclusive; BAZ2B block: inconclusive

What do the screens show for `O=C(Cc1cccc(NC(=O)C2CCN(C(=O)CCc3ccccc3)CC2)c1)Nc1cccc(C(=O)N2CCOCC2)c1`?
JMJD2A Tudor inh: -7%; GLS inh: -7%; HP1b chromo inh: 35%

How did CCOc1cc(/C=C2\C(=O)N(Cc3ccc(C)cc3)C(C)=C2C(=O)OC)ccc1O do in these assays?
JMJD2A Tudor inh: 25µM*; GLS inh: -2%; G9a inh: 8.9µM*; HP1b chromo inh: -96%; BAZ2B block: inconclusive

How did COc1cc(C(=O)Oc2cccc(C(=S)N3CCOCC3)c2)cc(OC)c1OC do in these assays?
JMJD2A Tudor inh: -28%; GLS inh: 10%; G9a inh: 22µM*; HP1b chromo inh: -14%; BAZ2B block: inconclusive

Results for COc1cccc(NS(=O)(=O)c2ccc3[nH]cc(C(=O)N4CCCC4)c(=O)c3c2)c1 ?
JMJD2A Tudor inh: inconclusive; GLS inh: 3%; G9a inh: -12%[59 µM]; HP1b chromo inh: 7%

How did O=S(=O)(NCCc1ccccc1)c1cccc(S(=O)(=O)N2CCOCC2)c1 do in these assays?
JMJD2A Tudor inh: -8%; GLS inh: 0%; G9a inh: -14%[59 µM]; HP1b chromo inh: 22%; BAZ2B block: 10%

What do the screens show for `O=Cc1coc2ccc3ccccc3c2c1=O`?
JMJD2A Tudor inh: inconclusive; GLS inh: inconclusive; G9a inh: 50µM*; HP1b chromo inh: -21%; BAZ2B block: -5%

How did C/C(=N\NC(=O)C1CCCN(S(=O)(=O)c2ccccc2)C1)c1ccccn1 (stereo not given) do in these assays?
JMJD2A Tudor inh: 79µM*; GLS inh: -6%; G9a inh: 51%[59 µM]; HP1b chromo inh: 47%; BAZ2B block: inconclusive

Results for O=S(=O)(O)c1cc(O)c2c(O)c(N=Nc3cc(Cl)ccc3O)c(S(=O)(=O)O)cc2c1 ?
JMJD2A Tudor inh: 10µM*; GLS inh: 25%; G9a inh: 10µM*; HP1b chromo inh: 20µM*; BAZ2B block: 11µM*

Results for CN(c1ccccc1)S(=O)(=O)c1ccc(C(=O)Nc2nccs2)cc1 ?
JMJD2A Tudor inh: -12%; GLS inh: 4%; G9a inh: -33%; HP1b chromo inh: 74%; BAZ2B block: 9%

How did CC1=NN(c2ccc(C)c(C)c2)C(=O)/C1=C/c1ccc2c(c1)n(C)c(=O)n2C do in these assays?
JMJD2A Tudor inh: -19%; GLS inh: -3%; G9a inh: 7.1µM*; HP1b chromo inh: 2%; BAZ2B block: inconclusive

From PubChem
